D2 antagonist = antagonizes the human D2 dopamine receptor; AID 485344; inhibition, % at 10 µM; actives 2% (n = 340,000); HEK293 TREx D2 cells, calcium flux, dopamine EC80; in the data active = inhibition above about 30%; inactive = below that, where a call was filed; note: 0% is about no effect
Target sequence (P14416 whole entry, looked up): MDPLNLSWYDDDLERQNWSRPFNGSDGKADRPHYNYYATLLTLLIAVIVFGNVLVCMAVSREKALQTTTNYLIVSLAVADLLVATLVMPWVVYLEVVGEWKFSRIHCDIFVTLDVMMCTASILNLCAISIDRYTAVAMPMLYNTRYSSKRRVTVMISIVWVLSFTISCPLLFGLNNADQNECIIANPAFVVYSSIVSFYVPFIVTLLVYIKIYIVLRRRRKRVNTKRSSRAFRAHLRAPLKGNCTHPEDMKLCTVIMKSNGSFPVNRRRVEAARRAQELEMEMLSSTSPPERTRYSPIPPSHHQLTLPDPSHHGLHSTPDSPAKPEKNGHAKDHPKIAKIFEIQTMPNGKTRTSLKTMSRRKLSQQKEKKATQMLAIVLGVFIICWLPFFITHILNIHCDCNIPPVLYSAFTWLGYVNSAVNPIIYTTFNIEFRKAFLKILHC
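Overnight-induced (tetracycline, 30 C) HEK293 T-REx cells carrying force-coupled D2 receive a no-wash calcium dye, then compound, then EC80 dopamine at 180 s; signals are read kinetically throughout.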
D2 ag-1 = agonists of human D2 dopamine receptor; activation, % at 2 µM; actives 0.53% (n = 340,000); AID 485358; HEK293 T-REx D2 cells, calcium flux agonist mode; P14416;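 active = activation over 3 SD above normal in the single-dose calcium agonist read, cut at about 30% in these data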; note: 0% is about no effect
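Tetracycline-induced HEK293 Trex cells with D2 receptor force-coupled to calcium signaling, plated overnight at 30 C and loaded with no-wash calcium dye. Calcium flux read kinetically for 180 s after compound addition; responses flag agonists.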
D2 PAM-1 = D2 dopamine receptor (human) potentiation. P14416. HEK293 T-REx D2, calcium flux, EC20 dopamine potentiation. potentiation, % at 10 µM. actives 0.34% (n = 340,000). AID 485347;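 active = potentiation over 3 SD above the plate norm, cut at about 30% in these data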; note: 0% is about no effect
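Tetracycline-induced HEK293 T-REx cells force-coupled to calcium signalling expressed D2; compounds were pin-added after a 10 s baseline, read kinetically 180 s, then an EC20 dopamine challenge followed with a further 180 s calcium read.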
D2 PAM-2 = potentiates the human D2 dopamine receptor allosterically; P14416; DiscoveRx D2 beta-arrestin cells, luminescence, 90 min; 100% = 57 uM dopamine signal; potentiation, % (test concentration not listed); actives 0.23% (n = 360,000); AID 624464; in the data active = potentiation above about 50%; inconclusive = mostly about 30% to 49%
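PathHunter D2 cells, attached overnight at 37 deg C, received compound in DMSO plus dopamine at EC20 (50 nM final) for 90 min at 37 deg C. Beta-arrestin recruitment was read as luminescence after 1 h with detection reagent at ambient temperature.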
D2 ag-2 = activates the human D2 dopamine receptor; DiscoveRx PathHunter D2 beta-arrestin, luminescence, 90 min; 100% = 57 uM dopamine signal; AID 624465; activation, % (test concentration not listed); actives 0.084% (n = 360,000); in the data active = activation above about 40%; inconclusive = between about 15% and that limit
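DiscoveRx PathHunter D2 beta-arrestin cells (2,100/well) attached overnight, then compound-stimulated 90 min at 37 C in HBSS/10 mM HEPES/0.1% Tween-20 buffer; beta-galactosidase complementation read by luminescence after 1 h at ambient temperature. Dopamine 57 uM final (EC100) as control.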
Starred values were filed as active, the others as inactive; ? = inconclusive; . = not tested or not shown. Rows were chosen to be rich in hits. Some 2.4% of all compounds tested hit in one or more screens of this group.

SMILES	D2 antagonist	D2 ag-1	D2 PAM-1	D2 PAM-2	D2 ag-2
CCC(C)(C)n1nnnc1C(c1ccccc1)N1CCc2ccccc2C1 (stereo not given)	3	-1	9	-7	1
N#CC(C#N)=C1C=C2C=C(N3CCCCCC3)CCC2CC1 (stereo not given)	83*	154*	-19	10	?
COc1ccccc1CCNC(=O)C(=O)NCC1OCCN1S(=O)(=O)c1ccc(Cl)cc1 (stereo not given)	36*	1	-3	-5	-3
CCOc1ccc(NC(=O)CSc2nc3c(c(=O)[nH]2)CCCC3)cc1	.	4	2	.	.
CCCN(c1ccccc1CC)S(=O)(=O)c1ccc2c(c1)CC(C)N2C(=O)C1CC1 (stereo not given)	.	0	6	.	.
CCN(CC)S(=O)(=O)c1ccc(NC=C(C#N)C#N)cc1	74*	0	-2	-2	3
Cc1ccc(SCC(=O)Nc2ccc(C(=O)Nc3ccc(O)cc3)cc2)cc1	72*	-1	3	-5	-3
Cc1ccc(N=Cc2sc(O)c3ccccc23)cc1	-6	65*	-7	-1	12
CCCc1nnc(NC(=O)COc2ccc3c(c2)OCO3)s1	-1	-2	-13	4	0
COc1ccc2c(c1)c(N1CCCC1=O)c(C(=O)Nc1ccc(Cl)cc1C)n2C	.	0	4	.	.
O=C(Nc1ccc(Br)cc1F)N1CCC(CN2CCCC2)CC1	.	-1	-4	.	.
COc1ccc(/C(N)=N/OC(=O)c2cccs2)cc1OC	2	0	5	71*	42*
CC1CCC/C(=N/Nc2nc3ccccc3s2)C1 (stereo not given)	-3	-1	5	-8	-12
COc1ccc(OC)c([N+](=O)[O-])c1C(N)=O	7	0	-8	50*	8
CCOC(=O)c1c(-c2ccc(C)cc2)csc1NC(=O)c1cc(=O)c2cc(C)cc(C)c2o1	.	-1	16	.	.
Cc1ccc(C)c2[nH]c(=O)c(CN(CC3CCCO3)C(=S)NCc3ccco3)cc12 (stereo not given)	6	-1	2	1	1
N#Cc1cccc(NC(=O)COC(=O)CCc2ccc(S(=O)(=O)N3CCOCC3)cc2)c1	34*	0	6	3	-3
CC1CCC(NC(=O)c2ccc(CS(=O)(=O)c3cccc(C(F)(F)F)c3)o2)CC1 (stereo not given)	.	1	-13	.	.
C=CCNc1nc(C(=O)OCC(=O)Nc2c(Cl)cccc2C(F)(F)F)cs1	36*	0	-4	-1	2
COc1ccc(C(C)=O)cc1COC(=O)CSC(C)C(=O)Nc1cc(C)on1 (stereo not given)	2	0	3	4	-3
Cc1oc2cc3oc(=O)c(CCC(=O)NCCCC(=O)O)c(C)c3cc2c1C	33*	0	-7	-12	-4
Cc1ccc(CNC(=O)c2ccc([N+](=O)[O-])o2)cc1	0	0	-7	56*	-14
Cc1cccc2cc(CN(Cc3cccs3)C3(c4nnnn4C4CCCC4)CCCC3)c(=O)[nH]c12	77*	1	7	-5	-2
Nc1nc(NC(=O)/C=C\C(=O)O)nn1-c1ccccc1	36*	1	3	-6	0
CN1CCN(c2oc(-c3cccs3)nc2S(=O)(=O)c2ccccc2)CC1	-35	0	-25	-38	-6
SMILES	D2 antagonist	D2 ag-1	D2 PAM-1	D2 PAM-2	D2 ag-2
COC(CNC(=S)Nc1ccc([N+](=O)[O-])cc1)OC	35*	-2	9	-19	-1
Cn1cc(Cl)c(C(=O)NNC(=S)NCc2ccco2)n1	-23	2	-3	-9	3
CCC(Sc1nc2ncccc2[nH]1)C(=O)Nc1cccc(OC)c1 (stereo not given)	.	-2	-5	.	.
CCOc1ccc(CNC(=O)c2ccc3c(c2)c(C)c(C)n3Cc2ccccc2)cc1OC	.	0	-5	.	.
Cc1nc2cccnc2n1-c1cccc(C(=O)N2CCN(c3cccc(Cl)c3)CC2)c1	.	-1	-15	.	.
O=C(CCNS(=O)(=O)c1cccc(C(F)(F)F)c1)NC1CC1	13	-1	45*	0	-1
COc1cccc(-c2cc(C(=O)Nc3c(C)nn(Cc4ccccc4Cl)c3C)no2)c1	.	1	4	.	.
CN(C)C=Nc1c(Br)cc(Br)c2nonc12	2	63*	-8	1	0
COc1ccc(N=C2S/C(=C\c3ccco3)C(=O)N2CC(C)C)cc1	36*	0	10	-24	-3
CCOC(=O)c1cnn(Cc2ccccc2)c1N	1	0	-1	8	0
CCOC(=O)c1sc2nc(C)nc(SCC(=O)NC3CCS(=O)(=O)C3)c2c1C (stereo not given)	-17	-1	42*	-8	3
COc1ccc(CCC(=O)NCCc2csc(-c3ccc(C(F)(F)F)cc3)n2)cc1	.	6	.	.	.
COc1ccc(C2C(O)C(c3c[nH]c4ccccc34)=NN2C(=O)CCl)cc1 (stereo not given)	32*	0	-4	6	-4
COc1cccc(C(=O)NC(=S)Nc2ccc(N3CCCC3)cc2)c1	57*	0	-5	-8	0
O=C(O)CCC(=O)CCC(=O)c1ccccc1	35*	0	-8	-3	0
Cc1ccc(C(=O)NCCN2C3=NC[C@@H](Cc4ccccc4)N3C[C@H]2Cc2ccc(O)cc2)cc1Br	68*	0	-21	-18	2
CCOC(=O)/C=C/C(=O)Nc1ccc(S(=O)(=O)N2CCCCCC2)cc1	31*	0	13	-5	-3
COc1ccc(C)cc1NC(=O)c1cc2c(=O)n3ccccc3nc2n1C	13	1	11	2	0
CC(=O)N1CCN(C(=O)c2cc(S(=O)(=O)N3CCN(c4ccccc4)CC3)ccc2Cl)CC1	5	0	49*	?	-4
CC(=O)Nc1ccc(Nc2c3c4c(cccc4n(C)c2=O)C(=O)c2ccccc2-3)cc1	3	8	14	-5	-3
CCc1cc2c(cc3c(=O)n(CCCC(=O)NCc4ccccc4Cl)nc(CC)n32)s1	.	1	1	.	.
COc1ccccc1-[n+]1c(C)cc(/C=C2\Sc3ccccc3N2C)cc1C	-16	89*	16	-36	-8
C/C=C/C(=O)OCC(=O)Nc1ccccc1Br	47*	0	-5	1	-19
Cc1cc(C)c(NC(=O)CN(C)C(=O)CCN2C(=O)C3CCCCC3C2=O)c(C)c1 (stereo not given)	.	.	.	-21	-3
COC(=O)c1c(-c2ccc(Cl)cc2)noc1N1CCN(c2cccc(C(F)(F)F)c2)CC1	.	0	12	.	.
CCOc1ccc(-n2c(=O)c3c(C)c(C)sc3n(CC(=O)C(C)(C)C)c2=O)cc1	.	-1	-1	.	.
CCN(CC)S(=O)(=O)c1ccc2c(c1)N(CC(=O)N1CCN(c3cccc(C(F)(F)F)c3)CC1)C(=O)CO2	.	1	-15	.	.
CC(C)(C)c1ccccc1OCCCCCNCCO	50*	1	-30	-16	-5

Compound activity from PubChem.
